Test results as given in PubChem BioAssay (NCATS).
Results filed as inconclusive are left out. Active and inactive are the calls of the source. Unless noted, the call rests on the fitted dose curve; in most records, active means well fitted curve in the direction sought with a large enough effect; inconclusive means small, poorly fitted or top-dose-only effect, or another doubt; inactive means no such curve, though single readings can be large; an effect the other way counts as inactive or inconclusive.

What was measured:
[1] = target: Lysosomal acid glucosylceramidase (Homo sapiens) (UniProt P04062); assay: Glucocerebrosidase-p2 (AID 348; in the data active means potency below about 10 µM; further: potency means the concentration at half of the fitted maximal effect); settings: purified GBA, blue fluorogenic substrate, 40 min
Chain of Lysosomal acid glucosylceramidase (Homo sapiens) (P04062 whole entry, looked up): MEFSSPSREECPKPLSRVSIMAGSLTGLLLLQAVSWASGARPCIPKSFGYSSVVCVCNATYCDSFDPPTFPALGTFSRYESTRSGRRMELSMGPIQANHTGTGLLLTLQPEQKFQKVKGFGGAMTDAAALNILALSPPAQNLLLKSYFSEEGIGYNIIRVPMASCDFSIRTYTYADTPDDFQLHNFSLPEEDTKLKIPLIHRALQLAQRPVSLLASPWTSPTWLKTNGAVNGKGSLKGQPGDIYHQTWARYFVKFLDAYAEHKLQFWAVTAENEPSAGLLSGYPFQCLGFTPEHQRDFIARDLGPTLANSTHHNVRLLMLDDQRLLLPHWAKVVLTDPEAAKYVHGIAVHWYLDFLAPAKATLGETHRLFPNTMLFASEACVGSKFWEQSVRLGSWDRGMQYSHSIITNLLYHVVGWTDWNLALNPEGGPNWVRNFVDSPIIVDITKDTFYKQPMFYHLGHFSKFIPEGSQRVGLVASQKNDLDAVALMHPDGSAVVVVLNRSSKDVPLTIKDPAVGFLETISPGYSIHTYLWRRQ
Summary of the method: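 Normal human glucocerebrosidase (0.2 nM) with blue fluorogenic substrate (80 uM final) in citrate/phosphate pH 5.9 with 10mM sodium taurocholate, 0.01% tween-20; 40 min RT, NaOH/glycine stop; fluorescence Ex 365/Em 440; AC50 from a titration from 0.6 nM upwards.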

[2] = AP1 Signaling Pathway (AID 357; active means well fitted curve in either direction with a large enough effect, not every such curve was filed as active; further: on the % scale 0 is the no-effect control and ±100 the full control effect); settings: ME-180 AP-1-bla reporter, EGF-induced, beta-lactamase ratio, 5 h; at 7.69 µM (top of the series) unless noted
Summary of the method: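 ME-180 cells with beta-lactamase reporter under AP-1 response element, stimulated with EC50 EGF; compounds tested in titration series, 5 h at 37 °C. CCF4 substrate added 2.5 h at room temperature; 460/530 nm emission ratio gave %activity and AC50.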

[3] = target: Cytochrome P450 1A2 (Homo sapiens) (UniProt P05177); assay: p450-cyp1a2 (AID 410; calls by dose curve;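 further: -100% = full effect of reference inhibitor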); settings: recombinant CYP1A2, luciferin-ME demethylation, luminescence; series mostly up to 11.4 µM
Chain of Cytochrome P450 1A2 (Homo sapiens) (P05177 whole entry, looked up): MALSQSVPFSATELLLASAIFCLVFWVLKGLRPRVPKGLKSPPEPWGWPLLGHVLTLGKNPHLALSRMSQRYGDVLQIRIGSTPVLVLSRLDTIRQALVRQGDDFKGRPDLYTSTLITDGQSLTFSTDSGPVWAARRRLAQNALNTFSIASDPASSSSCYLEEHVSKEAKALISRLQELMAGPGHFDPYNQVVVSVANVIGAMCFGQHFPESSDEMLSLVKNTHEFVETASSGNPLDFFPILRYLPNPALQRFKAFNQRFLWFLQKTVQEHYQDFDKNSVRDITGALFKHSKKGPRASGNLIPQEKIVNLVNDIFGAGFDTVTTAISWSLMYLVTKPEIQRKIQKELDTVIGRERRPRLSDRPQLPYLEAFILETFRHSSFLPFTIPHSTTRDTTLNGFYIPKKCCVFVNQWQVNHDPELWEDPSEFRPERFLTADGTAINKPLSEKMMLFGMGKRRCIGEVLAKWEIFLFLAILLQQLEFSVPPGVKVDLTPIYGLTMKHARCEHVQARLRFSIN
Summary of the method: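 Read-out is luminescence from luciferin produced by CYP1A2 demethylation of Luciferin-ME (100uM, at Km). Detection reagent stopped the 60 min NADPH-dependent reaction; signals were normalized to 57 uM furafylline.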

[4] = Stat Signaling Pathway (AID 446; active means well fitted curve in either direction with a large enough effect, not every such curve was filed as active;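 further: ME-180 cervical cancer cells given 40 pM IL-6 alongside compound; SIE-controlled beta-lactamase reporter measured as 460/530 nm FRET emission ratio; on the % scale 0 is the no-effect control and ±100 the full control effect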); settings: ME-180 (cervical carcinoma) SIE beta-lactamase reporter, IL-6 stimulated, 5 h; at 7.69 µM (top of the series) unless noted
Summary of the method: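 Compound effects on IL-6-induced STAT reporter activity were measured in ME-180 cells. After overnight culture, cells were co-treated with 40 pM IL-6 for 5 hrs before beta-lactamase substrate loading at room temperature.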

[5] = target: Glucocorticoid receptor (Homo sapiens) (UniProt P04150); assay: GR-GFP Redistribution (AID 450;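 active means compounds whose dose series gives a full or clear partial fitted curve of increased nuclear translocation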; further: potency means the concentration at half of the fitted maximal effect); settings: U2OS GR-GFP nuclear translocation, laser cytometry, 2 h
Chain of Glucocorticoid receptor (Homo sapiens) (P04150 whole entry, looked up, the tested form may be a part): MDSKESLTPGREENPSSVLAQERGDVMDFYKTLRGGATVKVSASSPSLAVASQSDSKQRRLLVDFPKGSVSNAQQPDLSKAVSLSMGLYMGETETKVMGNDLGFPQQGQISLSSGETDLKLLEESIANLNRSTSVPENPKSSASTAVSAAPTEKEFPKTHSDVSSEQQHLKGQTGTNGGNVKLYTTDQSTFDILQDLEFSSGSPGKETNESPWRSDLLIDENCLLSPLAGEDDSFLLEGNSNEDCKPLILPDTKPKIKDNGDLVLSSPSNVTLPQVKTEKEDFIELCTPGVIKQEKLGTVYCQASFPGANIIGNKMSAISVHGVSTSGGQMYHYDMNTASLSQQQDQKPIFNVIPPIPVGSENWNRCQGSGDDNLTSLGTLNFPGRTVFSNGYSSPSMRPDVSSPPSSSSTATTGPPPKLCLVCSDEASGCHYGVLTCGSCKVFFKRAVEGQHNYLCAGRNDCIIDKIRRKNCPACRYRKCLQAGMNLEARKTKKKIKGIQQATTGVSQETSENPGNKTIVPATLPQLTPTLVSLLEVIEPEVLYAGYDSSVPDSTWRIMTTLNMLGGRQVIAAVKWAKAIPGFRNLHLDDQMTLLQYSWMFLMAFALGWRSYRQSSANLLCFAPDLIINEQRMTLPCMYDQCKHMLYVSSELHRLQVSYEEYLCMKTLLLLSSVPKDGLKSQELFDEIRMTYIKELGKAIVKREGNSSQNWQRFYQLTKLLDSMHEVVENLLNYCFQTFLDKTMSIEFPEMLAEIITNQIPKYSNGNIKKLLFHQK

[6] = target: Glucocorticoid receptor (Homo sapiens) (UniProt P04150); assay: GR-EFC Redistribution (AID 451; calls by dose curve; further: potency means the concentration at half of the fitted maximal effect); settings: CHO-K1 GR-EFC translocation, beta-gal luminescence, 2 h
Summary of the method: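 CHO-K1 cells expressing nuclear EA and GR-ED fragments of b-gal; compounds titrated up to 46 uM final, 2 h at 37 C. GR nuclear translocation read as complemented b-gal luminescence after 1 h RT detection.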

[7] = target: Mitogen-activated protein kinase 10 (Mus musculus) (UniProt Q61831); assay: JNK3 AlphaScreen Assay (AID 530; active means well fitted curve in either direction with a large enough effect, not every such curve was filed as active;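 further: kinase came from lysate of stimulated human HepG2 cells; signal reports phosphorylation of biotinylated GST-cJun 1-79 at Ser73 with 10 µM ATP; on the % scale 0 is the no-effect control and ±100 the full control effect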); settings: JNK3 lysate, c-Jun phosphorylation; series mostly up to 57.1 µM
Summary of the method: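 HepG2 lysate (IL-1b/TNFa pre-activated) + biotin-GST-cJun 1-79 + anti-pSer73 cJun; cpd titration, 15 min RT; ATP 10 uM start; Tris pH 7.6, MgCl2, DTT, vanadate; beads in EDTA buffer; AlphaScreen.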

[8] = target: 3',5'-cyclic-AMP phosphodiesterase 4B (Homo sapiens) (UniProt Q07343); assay: qHTS Assay for Inhibitors of PDE-IV (AID 607; active means well fitted activation curve with a large enough effect in the main read-out, with a control signal flat, not every such curve was filed as active; further: % of control where 0% means no effect); settings: HEK293 ACTOne CNG channel cells, membrane potential fluorescence; series mostly up to 22.9 µM
Chain of 3',5'-cyclic-AMP phosphodiesterase 4B (Homo sapiens) (Q07343 whole entry, looked up): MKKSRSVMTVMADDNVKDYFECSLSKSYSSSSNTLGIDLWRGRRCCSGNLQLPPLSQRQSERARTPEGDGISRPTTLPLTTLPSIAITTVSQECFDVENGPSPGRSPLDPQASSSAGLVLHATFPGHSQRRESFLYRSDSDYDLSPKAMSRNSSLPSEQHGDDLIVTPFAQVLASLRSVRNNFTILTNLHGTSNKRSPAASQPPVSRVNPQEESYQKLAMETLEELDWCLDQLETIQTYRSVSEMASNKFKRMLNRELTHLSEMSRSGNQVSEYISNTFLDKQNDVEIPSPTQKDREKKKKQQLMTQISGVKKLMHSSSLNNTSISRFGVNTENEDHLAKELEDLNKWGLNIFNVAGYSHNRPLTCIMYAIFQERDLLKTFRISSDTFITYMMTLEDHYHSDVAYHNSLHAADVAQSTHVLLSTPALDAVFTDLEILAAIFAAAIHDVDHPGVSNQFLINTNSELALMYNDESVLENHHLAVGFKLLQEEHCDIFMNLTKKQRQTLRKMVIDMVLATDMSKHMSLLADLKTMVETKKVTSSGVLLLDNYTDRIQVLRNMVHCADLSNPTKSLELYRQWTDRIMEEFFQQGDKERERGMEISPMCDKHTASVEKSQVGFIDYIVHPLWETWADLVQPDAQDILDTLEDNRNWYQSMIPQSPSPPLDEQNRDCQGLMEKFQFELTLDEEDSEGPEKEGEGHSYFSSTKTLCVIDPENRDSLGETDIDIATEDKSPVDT
Summary of the method: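 ACTOne HEK293 cells carry a modified cAMP-gated CNG channel and express endogenous PDE4; plated 1000 cells/well, compounds up to 22.9 uM final. Membrane-potential dye fluorescence (ex 535/em 590) was read; parental cells received 10 uM forskolin + 100 uM RO 20-1724.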

[9] = target: ATP-dependent 6-phosphofructokinase (Trypanosoma brucei brucei) (UniProt O15648); assay: qHTS Assay to Find Inhibitors of T. brucei phosphofructokinase: hit validation (AID 492961); further: on the % scale 0 is the no-effect control and ±100 the full control effect; settings: T. brucei PFK, ADP-Glo luminescence; series mostly up to 51.4 µM
Chain of ATP-dependent 6-phosphofructokinase (Trypanosoma brucei brucei) (O15648 whole entry, looked up): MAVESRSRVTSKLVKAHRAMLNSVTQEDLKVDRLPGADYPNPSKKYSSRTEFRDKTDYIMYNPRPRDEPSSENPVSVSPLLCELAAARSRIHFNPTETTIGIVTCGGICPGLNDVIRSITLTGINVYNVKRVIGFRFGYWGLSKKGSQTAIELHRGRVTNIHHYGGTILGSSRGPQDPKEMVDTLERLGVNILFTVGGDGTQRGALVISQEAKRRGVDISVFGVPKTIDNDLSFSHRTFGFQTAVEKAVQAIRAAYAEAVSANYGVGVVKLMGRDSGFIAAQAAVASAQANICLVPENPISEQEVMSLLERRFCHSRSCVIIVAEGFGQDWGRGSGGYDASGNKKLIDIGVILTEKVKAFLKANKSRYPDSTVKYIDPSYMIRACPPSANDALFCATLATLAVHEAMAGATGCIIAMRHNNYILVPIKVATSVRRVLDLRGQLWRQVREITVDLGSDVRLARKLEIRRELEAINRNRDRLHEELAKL
Summary of the method: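 Luminescence from ADP-Glo reports ADP generated as T. brucei PFK (1.25 nM) phosphorylates 0.5 mM fructose-6-phosphate using 0.1 mM ATP. Reactions ran 45 min at room temperature, pH 8.0.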

[10] = target: Ubiquitin carboxyl-terminal hydrolase 1 (Homo sapiens) (UniProt O94782); assay: Inhibitors of USP1/UAF1: Pilot qHTS (AID 504865); settings: purified USP1/UAF1, Ub-rhodamine cleavage fluorescence; series mostly up to 114 µM;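 further: rhodamine fluorescence freed from ubiquitin-rhodamine substrate followed over time; top concentration of the series differs between compounds; on the % scale 0 is the no-effect control and ±100 the full control effect; nearly all actives have a fitted effect of over 35% in size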
Chain of Ubiquitin carboxyl-terminal hydrolase 1 (Homo sapiens) (O94782 whole entry, looked up): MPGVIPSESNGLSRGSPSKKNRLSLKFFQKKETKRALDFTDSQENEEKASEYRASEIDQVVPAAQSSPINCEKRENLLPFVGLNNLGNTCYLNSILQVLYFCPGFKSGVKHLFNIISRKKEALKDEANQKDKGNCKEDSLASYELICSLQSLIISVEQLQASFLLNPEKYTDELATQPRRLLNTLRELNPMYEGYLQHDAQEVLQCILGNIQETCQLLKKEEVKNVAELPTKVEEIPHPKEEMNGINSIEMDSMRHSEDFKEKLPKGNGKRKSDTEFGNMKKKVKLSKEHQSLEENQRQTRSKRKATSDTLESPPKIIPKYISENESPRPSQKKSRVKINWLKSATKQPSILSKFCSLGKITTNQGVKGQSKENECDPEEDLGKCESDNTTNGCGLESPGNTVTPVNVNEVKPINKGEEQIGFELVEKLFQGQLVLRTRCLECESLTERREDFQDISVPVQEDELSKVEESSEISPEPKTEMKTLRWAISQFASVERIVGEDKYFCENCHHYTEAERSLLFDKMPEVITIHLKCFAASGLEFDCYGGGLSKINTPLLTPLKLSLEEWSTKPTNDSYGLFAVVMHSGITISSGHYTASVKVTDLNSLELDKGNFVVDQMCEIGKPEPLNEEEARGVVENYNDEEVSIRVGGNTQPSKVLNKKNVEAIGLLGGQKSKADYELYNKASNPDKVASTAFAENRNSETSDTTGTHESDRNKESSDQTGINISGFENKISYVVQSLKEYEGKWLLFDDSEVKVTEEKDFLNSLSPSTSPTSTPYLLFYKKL
Summary of the method: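 1nM USP1/UAF1 + cpd, 15 min RT; start w/ Ub-Rho 150nM final; kinetic FL 480/540 nm, 6 reads q60 s. Buffer 50mM HEPES pH 7.8, 0.5mM EDTA, 1mM TCEP, 0.01% Tween-20, 0.1 mg/ml BSA.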

[11] = target: Luciferin 4-monooxygenase (Photinus pyralis) (UniProt P08659); assay: Biochemical firefly luciferase enzyme assay for NPC (AID 624030);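 further: purified P. pyralis luciferase at 10 nM with luciferin and ATP substrate; 0% = DMSO and -100% = full luciferase inhibition by PTC124 control; nearly all actives have a fitted effect of over 70% in size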; settings: purified P. pyralis luciferase, luminescence, 5 min; series mostly up to 58.6 µM
Chain of Luciferin 4-monooxygenase (Photinus pyralis) (P08659 whole entry, looked up): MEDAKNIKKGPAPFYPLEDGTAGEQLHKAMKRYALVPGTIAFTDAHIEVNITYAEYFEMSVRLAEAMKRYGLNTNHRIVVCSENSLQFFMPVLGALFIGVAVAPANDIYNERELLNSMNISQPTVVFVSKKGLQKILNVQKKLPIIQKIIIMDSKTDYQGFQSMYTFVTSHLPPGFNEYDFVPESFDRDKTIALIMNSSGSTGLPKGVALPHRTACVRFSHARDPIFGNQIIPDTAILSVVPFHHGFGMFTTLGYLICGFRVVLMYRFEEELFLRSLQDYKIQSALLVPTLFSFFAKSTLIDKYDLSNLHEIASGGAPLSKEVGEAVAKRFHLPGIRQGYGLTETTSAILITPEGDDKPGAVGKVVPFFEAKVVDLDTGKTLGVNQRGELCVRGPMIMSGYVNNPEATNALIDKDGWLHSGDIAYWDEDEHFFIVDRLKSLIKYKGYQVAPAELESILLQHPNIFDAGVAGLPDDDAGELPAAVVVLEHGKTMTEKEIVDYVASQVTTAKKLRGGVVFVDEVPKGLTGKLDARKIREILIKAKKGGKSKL
Summary of the method: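 Purified P. pyralis luciferase at 10 nM in 50 mM Tris Acetate (final), luminescence read within 5 minutes of enzyme addition to compounds. Activity normalised to PTC124 versus DMSO; concentration-response curves classed by r2, magnitude and activity.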

[12] = S16 Schwann cell viability assay (CellTiter-Glo assay) (AID 624031); settings: S16 rat Schwann cells viability, 24 h; series mostly up to 57.5 µM;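 further: native untransfected S16 rat Schwann cells; cellular ATP luminescence as a viability measure; plate controls were DMSO-treated cells for no effect and cell-free wells for full effect; nearly all actives have a fitted effect of over 70% in size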
Summary of the method: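 Rat S16 Schwann cells without reporter constructs received compound or DMSO for 24 h at 37 °C under 5% CO2. Cellular ATP was then quantified by CellTiter-Glo luminescence, with vehicle wells defined as 0% activity and cell-free wells as reference.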

[13] = S16 Schwann cell PMP22 intronic element firefly luciferase assay (AID 624032); settings: S16 rat Schwann cells, PMP22 element FLuc, 24 h; series mostly up to 57.5 µM;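 further: plate controls were DMSO for no effect and PTC124 positive control mean for full effect; nearly all actives have a fitted effect of over 30% in size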
Summary of the method: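 Rat S16 Schwann cells stably carrying firefly luciferase driven by a PMP22 intronic element, in 10% FBS, treated 24 h at 37 C. ONE-Glo luminescence normalized to PTC124 control and DMSO (0%); curves classed by r2, magnitude and activity.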

[14] = S16 Schwann cell PMP22 intronic element beta-lactamase assay (AID 624044; calls by dose curve;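 further: 0% = DMSO and -100% = potassium clavulanate positive control; nearly all actives have a fitted effect of over 15% in size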); settings: S16 rat Schwann cells, PMP22 element beta-lactamase FRET, 24 h; series mostly up to 38.3 µM
Summary of the method: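 Beta-lactamase reporter under a PMP22 intronic regulatory element in stable S16 rat Schwann cells; 24 h compound exposure. 460 nm blue signal normalized between DMSO (0%) and potassium clavulanate, with 535 nm FRET tracking viability; curves classed by r2 and response.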

[15] = qHTS profiling for inhibitors of Plasmodium falciparum proliferation (AID 504749);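 further: 0% = DMSO vehicle and full inhibition = artemisinin control; nearly all actives have a fitted effect of over 60% in size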; settings: P. falciparum in erythrocytes, SYBR Green DNA, 72 h, at 28.7 µM (top of the series)
Summary of the method: (§1)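 SYBR Green fluorescence (ex 485 nm, em 535 nm) reports parasite DNA after 72 h compound exposure of infected red cells at 0.3% parasitemia, 2.5% hematocrit; signal normalized to 0.29 uM artemisinin and vehicle wells.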

7G8 = assay: as above; settings: P. falciparum in erythrocytes, SYBR Green DNA, 72 h; series mostly up to 28.7 µM
Summary of the method: as §1

AA1029 = assay: as above; settings: P. falciparum in erythrocytes, SYBR Green DNA, 72 h; series mostly up to 28.7 µM
Summary of the method: as §1

AS120 = assay: as above; settings: P. falciparum in erythrocytes, SYBR Green DNA, 72 h; series mostly up to 28.7 µM
Summary of the method: as §1

ATS189 = assay: as above; settings: P. falciparum in erythrocytes, SYBR Green DNA, 72 h; series mostly up to 28.7 µM
Summary of the method: as §1

C2A = assay: as above; settings: P. falciparum in erythrocytes, SYBR Green DNA, 72 h; series mostly up to 28.7 µM
Summary of the method: as §1

CP185 = assay: as above; settings: P. falciparum in erythrocytes, SYBR Green DNA, 72 h; series mostly up to 28.7 µM
Summary of the method: as §1

CP191 = assay: as above; settings: P. falciparum in erythrocytes, SYBR Green DNA, 72 h; series mostly up to 28.7 µM
Summary of the method: as §1

CP192 = assay: as above; settings: P. falciparum in erythrocytes, SYBR Green DNA, 72 h; series mostly up to 28.7 µM
Summary of the method: as §1

CP194 = assay: as above; settings: P. falciparum in erythrocytes, SYBR Green DNA, 72 h; series mostly up to 28.7 µM
Summary of the method: as §1

CP201 = assay: as above; settings: P. falciparum in erythrocytes, SYBR Green DNA, 72 h; series mostly up to 28.7 µM
Summary of the method: as §1

CP203 = assay: as above; settings: P. falciparum in erythrocytes, SYBR Green DNA, 72 h; series mostly up to 28.7 µM
Summary of the method: as §1

CP211 = assay: as above; settings: P. falciparum in erythrocytes, SYBR Green DNA, 72 h; series mostly up to 28.7 µM
Summary of the method: as §1

CP217 = assay: as above; settings: P. falciparum in erythrocytes, SYBR Green DNA, 72 h; series mostly up to 28.7 µM
Summary of the method: as §1

CP237 = assay: as above; settings: P. falciparum in erythrocytes, SYBR Green DNA, 72 h; series mostly up to 28.7 µM
Summary of the method: as §1

CP238 = assay: as above; settings: P. falciparum in erythrocytes, SYBR Green DNA, 72 h; series mostly up to 28.7 µM
Summary of the method: as §1

CP247 = assay: as above; settings: P. falciparum in erythrocytes, SYBR Green DNA, 72 h; series mostly up to 28.7 µM
Summary of the method: as §1

CP250 = assay: as above; settings: P. falciparum in erythrocytes, SYBR Green DNA, 72 h; series mostly up to 28.7 µM
Summary of the method: as §1

CP252 = assay: as above; settings: P. falciparum in erythrocytes, SYBR Green DNA, 72 h; series mostly up to 28.7 µM
Summary of the method: as §1

C[N+]1(C)C2CC[C@H]1CC(OC(=O)[C@@H](CO)c1ccccc1)C2 (some centres undefined)
inactive: Potency [1] > 11.4 µM | activity change, negative = inhibition [2] 4% | Potency [3] | activity, negative = inhibition [4] 7.35% | Potency [5] > 46 µM | Potency [6] > 9.22 µM | activity change, negative = inhibition [7] 2.63% [at 11.4 µM] | outcome [8] | outcome [9] | Potency [10] | outcome [11] | outcome [12] | outcome [13] | outcome [14] | activity, negative = inhibition ([15]; parasite line A) 0.517% | activity, negative = inhibition ([15]; parasite line B) -9.85% | Potency (7G8) | Potency (AA1029) | Potency (AS120) | Potency (ATS189) | Potency (C2A) | Potency (CP185) | Potency (CP191) | Potency (CP192) | Potency (CP194) | Potency (CP201) | Potency (CP203) | Potency (CP211) | Potency (CP217) | Potency (CP237) | Potency (CP238) | Potency (CP247) | Potency (CP250) | Potency (CP252)
